The values that follow come from PubChem BioAssay (NCI).

This is part of a sample that, as a whole, favours compounds with a hit. Of some 79,000 tested, about 15% had one in any assay. Unmarked numbers belong to inactive results. Activity calls are given as the source filed them. No stated cut-off is given here; in the data, active means growth inhibition above about 70%; inactive means the rest.

A short description of experiment [1]: NCI Yeast Anticancer Drug Screen. Data for the rad50 strain (AID 155).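 Further: 0% = growth of vehicle-only cultures of the same strain.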 The conditions noted are these: S. cerevisiae rad50 strain growth inhibition, hits give high values. In outline: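 Compounds were tested on a yeast strain with an engineered DNA damage repair alteration; the reported value is growth inhibition normalised to vehicle treatment.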
Experiment [2] can be described thus: NCI Yeast Anticancer Drug Screen. Data for the mec2-1 strain (AID 157). The conditions noted are these: S. cerevisiae mec2-1 strain, hits give high values. A digest of the protocol: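 Using mec2-1 yeast: add compound, measure growth, express inhibition versus vehicle-treated cultures.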
The nature of experiment [3]: NCI Yeast Anticancer Drug Screen. Data for the sgs1 mgt1 strain (AID 161).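 Further: 0% = growth of cultures given vehicle only.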 The conditions noted are these: S. cerevisiae sgs1 mgt1 strain, hits give high values. A digest of the protocol:
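Yeast cells carrying a defined DNA-repair defect were exposed to test compounds. Growth inhibition was measured relative to vehicle-treated controls.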

Experiment [4] can be described thus: NCI Yeast Anticancer Drug Screen. Data for the cln2 rad14 strain (AID 165).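 Further: 0% = growth equal to vehicle treated cultures.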 The note with it: S. cerevisiae cln2 rad14 strain, hits give high values. In outline:
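Yeast strain cln2 rad14, bearing defects in cell cycle control and DNA repair, serves as the test system; values reflect growth inhibition compared with vehicle.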

A short description of experiment [5]: NCI Yeast Anticancer Drug Screen. Data for the bub3 strain (AID 167). The note with it: S. cerevisiae bub3 mutant strain, hits give high values. In outline:
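Growth of a checkpoint-deficient yeast mutant is measured after compound exposure. Values represent inhibition relative to vehicle.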

The nature of experiment [6]: NCI Yeast Anticancer Drug Screen. Data for the mlh1 rad18 strain (AID 175). The note with it: S. cerevisiae mlh1 rad18 strain growth inhibition, hits give high values. A digest of the protocol: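 Steps: expose repair-defective yeast to compound; measure growth; express inhibition against vehicle-treated controls.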
The mark [7] stands for this setting: at 5.0 µM (retest, dose inferred, filed as 0.5).
The mark [8] stands for this setting: at 50.0 µM (retest, dose inferred, filed as 5.0).

Consider `CC(=O)O[C@H]1CC[C@@]2(C)C(CC[C@]3(C)C2CC=C2[C@@H]4CC(C)(C)CC[C@]4(C(=O)NCCN(C)C)CCC23C)C1(C)C` (stereo partly specified), for which the growth inhibition was -3% in experiment [1] (setting [7]); 94% (active) in experiment [1] (setting [8]); 77% (active) in experiment [1] (at 50.0 µM); -2% in experiment [2] (setting [7]); 98% (active) in experiment [2] (setting [8]); 95.4% (active) in experiment [2] (at 50.0 µM). For the same compound, the growth inhibition in experiment [3] (setting [7]) was -2%; in experiment [3] (setting [8]) it was 98% (active); in experiment [3] (at 50.0 µM), 72.7% (active); in experiment [4] (setting [7]), -4%; in experiment [4] (setting [8]) it was 57%; in experiment [4] (at 50.0 µM), 5.3%. Further, the growth inhibition is -2% in experiment [5] (setting [7]); 87% (active) in experiment [5] (setting [8]); -21.4% in experiment [5] (at 50.0 µM); -2% in experiment [6] (setting [7]); 93% (active) in experiment [6] (setting [8]); 97.7% (active) in experiment [6] (at 50.0 µM).

As to `CC(=O)N(C)c1ccc(/C=C2\C=Cc3ccccc32)cc1`, the growth inhibition was 9% in experiment [1] (setting [7]); 91% (active) in experiment [1] (setting [8]); 41.2% in experiment [1] (at 50.0 µM); 4% in experiment [2] (setting [7]); 94% (active) in experiment [2] (setting [8]); 39.7% in experiment [2] (at 50.0 µM). The growth inhibition is 10% in experiment [3] (setting [7]); 93% (active) in experiment [3] (setting [8]); 26.3% in experiment [3] (at 50.0 µM); -4% in experiment [4] (setting [7]); 81% (active) in experiment [4] (setting [8]); 32.8% in experiment [4] (at 50.0 µM). The growth inhibition in experiment [5] (setting [7]) was 7%; in experiment [5] (setting [8]), 94% (active); in experiment [5] (at 50.0 µM), 72.2% (active); in experiment [6] (setting [7]), 11%; in experiment [6] (setting [8]) it was 92% (active); in experiment [6] (at 50.0 µM) it was 56.3%.

Take `CC1=C(C(=O)OCCO[N+](=O)[O-])C(c2cccc([N+](=O)[O-])c2)C(C(=O)OC(C)C)=C(C)N1` (stereo unspecified): the growth inhibition in experiment [1] (setting [7]) is 13%; in experiment [1] (setting [8]), 91% (active); in experiment [1] (at 50.0 µM), 79.2% (active); in experiment [2] (setting [7]), 10%; in experiment [2] (setting [8]), 92% (active); in experiment [2] (at 50.0 µM), 83% (active). The growth inhibition in experiment [3] (setting [7]) was -22%; in experiment [3] (setting [8]), 91% (active); in experiment [3] (at 50.0 µM), 87.5% (active); in experiment [4] (setting [7]), -3%; in experiment [4] (setting [8]) it was 87% (active); in experiment [4] (at 50.0 µM), 81.5% (active). Moreover, the growth inhibition is -3% in experiment [5] (setting [7]); 88% (active) in experiment [5] (setting [8]); 85.3% (active) in experiment [5] (at 50.0 µM); 12% in experiment [6] (setting [7]); 95% (active) in experiment [6] (setting [8]); 71% (active) in experiment [6] (at 50.0 µM).

In the case of `Nc1nc(-c2ccccn2)cc2cc(Cl)ccc12`, the growth inhibition in experiment [1] (setting [7]) was 93% (active); in experiment [1] (setting [8]), 99% (active); in experiment [1] (at 50.0 µM), 3.15%; in experiment [2] (setting [7]), 92% (active); in experiment [2] (setting [8]), 100% (active); in experiment [2] (at 50.0 µM), -5.45%. Besides, the growth inhibition in experiment [3] (setting [7]) is 95% (active); in experiment [3] (setting [8]), 99% (active); in experiment [3] (at 50.0 µM), 7.55%; in experiment [4] (setting [7]), 88% (active); in experiment [4] (setting [8]) it was 98% (active); in experiment [4] (at 50.0 µM), -1.4%. For the same compound, the growth inhibition is 92% (active) in experiment [5] (setting [7]); 99% (active) in experiment [5] (setting [8]); 8.05% in experiment [5] (at 50.0 µM); 94% (active) in experiment [6] (setting [7]); 98% (active) in experiment [6] (setting [8]); 13.9% in experiment [6] (at 50.0 µM).

Take `O=S(Nc1ccccc1Br)c1ccccc1` (stereo unspecified): the growth inhibition in experiment [1] (setting [7]) is -4%; in experiment [1] (setting [8]) it was 10%; in experiment [1] (at 50.0 µM) it was 22.2%; in experiment [2] (setting [7]) it was -2%; in experiment [2] (setting [8]), 16%; in experiment [2] (at 50.0 µM), 24.1%. Moreover, the growth inhibition is -3% in experiment [3] (setting [7]); 21% in experiment [3] (setting [8]); 59.2% in experiment [3] (at 50.0 µM); 1% in experiment [4] (setting [7]); 12% in experiment [4] (setting [8]); -3.25% in experiment [4] (at 50.0 µM). The growth inhibition is -4% in experiment [5] (setting [7]); 34% in experiment [5] (setting [8]); 16.9% in experiment [5] (at 50.0 µM); -4% in experiment [6] (setting [7]); 45% in experiment [6] (setting [8]); 44.8% in experiment [6] (at 50.0 µM).

As for `COC1=CC(=O)c2c(ccc3ncnc(N)c23)C1=O`, the growth inhibition in experiment [1] (setting [7]) was 20%; in experiment [1] (setting [8]), 73% (active); in experiment [1] (at 50.0 µM), 22%; in experiment [2] (setting [7]), 15%; in experiment [2] (setting [8]) it was 15%; in experiment [2] (at 50.0 µM), 3.35%. Moreover, the growth inhibition in experiment [3] (setting [7]) was 14%; in experiment [3] (setting [8]), 28%; in experiment [3] (at 50.0 µM), -6%; in experiment [4] (setting [7]) it was 18%; in experiment [4] (setting [8]), 32%; in experiment [4] (at 50.0 µM) it was 24.9%. Moreover, the growth inhibition was 19% in experiment [5] (setting [7]); -11% in experiment [5] (setting [8]); 17.5% in experiment [5] (at 50.0 µM); 13% in experiment [6] (setting [7]); 59% in experiment [6] (setting [8]); -4.3% in experiment [6] (at 50.0 µM).

Regarding `OC(c1ccccc1)c1cccc(Br)c1` (stereo unspecified), the growth inhibition in experiment [1] (setting [7]) is -2%; in experiment [1] (setting [8]), 67%; in experiment [1] (at 50.0 µM), 76.5% (active); in experiment [2] (setting [7]), -11%; in experiment [2] (setting [8]), 77% (active); in experiment [2] (at 50.0 µM) it was 59.8%. For the same compound, the growth inhibition is -13% in experiment [3] (setting [7]); 55% in experiment [3] (setting [8]); 52.9% in experiment [3] (at 50.0 µM); -1% in experiment [4] (setting [7]); 48% in experiment [4] (setting [8]); 42.6% in experiment [4] (at 50.0 µM). The growth inhibition is -3% in experiment [5] (setting [7]); 68% in experiment [5] (setting [8]); 30.1% in experiment [5] (at 50.0 µM); 14% in experiment [6] (setting [7]); 77% (active) in experiment [6] (setting [8]); 87.2% (active) in experiment [6] (at 50.0 µM).
